In PubChem BioAssay (NCI) one finds growth data, which are given here for eight compounds.

Test systems include SK-MEL-2 melanoma; EKVX NSCLC; SN12C renal; UO-31 renal; TK-10 renal; ACHN renal; CAKI-1 renal; A498 renal; CCRF-CEM leukemia; MOLT-4 leukemia; SR leukemia; RPMI-8226 leukemia; OVCAR-8 ovarian; OVCAR-5 ovarian; OVCAR-4 ovarian; SK-OV-3 ovarian; IGROV1 ovarian; OVCAR-3 ovarian; HS 578T breast; NCI/ADR-RES ovarian.
Assay in all cases: NCI-60 one-dose screen, 48 h (100 = growth as untreated, 0 = no growth, -100 = all killed)
Details in all cases: 10 µM unless noted

The structures appear in SMILES notation. This is part of a sample that, as a whole, favours compounds with a hit. Of some 83,000 tested, about 20% had one in any assay.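 Note: values are percent growth. 100 is the growth of untreated cells, values between 100 and 0 indicate rising inhibition; between -100 and 0 indicates cell death.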 Values without a mark were called inactive. The source made the active and inactive calls. Rule for the calls: active = growth percent below 10; inactive = the rest.

Take `Nc1n[nH]c2cccc(C#Cc3cccc(C(=O)Nc4ccc(Cl)c(C(F)(F)F)c4)c3)c12`: the growth in the test on SK-MEL-2 melanoma is 39.2%; with EKVX NSCLC, 74.2%; in the test on SN12C renal it was 51.7%; in the test with UO-31 renal it was 29.6%; in the test on TK-10 renal it was 91.5%; in the test on ACHN renal, 59.1%. In addition, the growth was 94.5% in the test on CAKI-1 renal; 35.6% in the test with A498 renal; 35.8% in the test on CCRF-CEM leukemia; 31.2% in the test with MOLT-4 leukemia; 56% in the test with SR leukemia; 53.1% in the test on RPMI-8226 leukemia. Besides, the growth with OVCAR-8 ovarian was 65.8%; with OVCAR-5 ovarian, 43.4%; in the test with OVCAR-4 ovarian it was 56.2%; in the test on SK-OV-3 ovarian, 106%; in the test with IGROV1 ovarian, 35.8%; with OVCAR-3 ovarian it was 81.6%. The growth in the test with HS 578T breast is 53.3%; with NCI/ADR-RES ovarian, 62.2%.
Take `CN1C(=O)N(C)C2C1NN=c1s/c(=C\c3ccc(F)cc3)c(=O)n12` (stereo not given): the growth with SK-MEL-2 melanoma was 48.6%; in the test with EKVX NSCLC it was 63.8%; in the test with SN12C renal it was 36.3%; in the test on UO-31 renal, 39.8%; in the test with TK-10 renal, 65.1%; in the test with ACHN renal, 39.2%. Also, the growth is 29.1% in the test with CAKI-1 renal; 9.72% (active) in the test with A498 renal; 18.1% in the test with CCRF-CEM leukemia; 23.2% in the test on MOLT-4 leukemia; 26.8% with SR leukemia; 66.5% in the test with RPMI-8226 leukemia. Moreover, the growth in the test on OVCAR-8 ovarian is 29.5%; in the test with OVCAR-5 ovarian, 48.6%; in the test on OVCAR-4 ovarian it was 28.6%; with SK-OV-3 ovarian it was 33.1%; in the test with IGROV1 ovarian, 11%; in the test on OVCAR-3 ovarian it was 7.29% (active). Besides, the figures for the growth with HS 578T breast and in the test on NCI/ADR-RES ovarian were 14.8% and 10.3%, respectively.
Turning to `C#CCOc1cccc(Nc2c(Cl)c(CCl)nc3ccc(Oc4ccccc4)cc23)c1`, the growth in the test with SK-MEL-2 melanoma was 37.4%; with EKVX NSCLC, 76.5%; in the test with SN12C renal it was 5.93% (active); with UO-31 renal it was 61.7%; in the test with TK-10 renal, 76.5%; with ACHN renal, 63.5%. Also, the growth in the test on CAKI-1 renal was 76.1%; in the test with A498 renal, 99.7%; with CCRF-CEM leukemia it was 9.4% (active); with MOLT-4 leukemia, 14%; with SR leukemia, 10.4%; in the test with RPMI-8226 leukemia, 24.5%. Moreover, the growth with OVCAR-8 ovarian is 24.8%; in the test with OVCAR-5 ovarian, 82.7%; in the test with OVCAR-4 ovarian, 75%; in the test on SK-OV-3 ovarian, 109%; with IGROV1 ovarian it was 43.2%; in the test on OVCAR-3 ovarian, 31.6%. The figures for the growth with HS 578T breast and with NCI/ADR-RES ovarian were 74.9% and 60.2%, respectively.
As for `COc1ccc(/C=N/NC(=O)Cn2nnc3ccccc32)cc1`, the growth in the test on SK-MEL-2 melanoma is 100%; with EKVX NSCLC, 101%; in the test with SN12C renal, 86.6%; with UO-31 renal, 77.8%; in the test on TK-10 renal, 111%; in the test with ACHN renal it was 94.6%. Further, the growth is 90.4% in the test with CAKI-1 renal; 98.4% in the test with A498 renal; 106% in the test on CCRF-CEM leukemia; 93% in the test on MOLT-4 leukemia; 96% with SR leukemia; 101% in the test on RPMI-8226 leukemia. The growth in the test with OVCAR-8 ovarian is 96.7%; with OVCAR-5 ovarian, 104%; with OVCAR-4 ovarian it was 115%; with SK-OV-3 ovarian, 95.5%; in the test with IGROV1 ovarian, 95.9%; in the test on OVCAR-3 ovarian, 95%. In addition, the growth is 77.6% in the test with HS 578T breast and 104% with NCI/ADR-RES ovarian.
In the case of `CCCc1cc(CCC)n2nc(N)nc2n1`, the growth in the test with SK-MEL-2 melanoma was 128%; in the test on EKVX NSCLC, 115%; with SN12C renal, 101%; in the test on UO-31 renal, 129%; with TK-10 renal, 114%; in the test on ACHN renal, 101%. The growth with CAKI-1 renal is 95.3%; in the test with A498 renal, 96%; with CCRF-CEM leukemia, 93.1%; in the test on MOLT-4 leukemia, 94.8%; in the test with SR leukemia, 109%; in the test with RPMI-8226 leukemia, 104%. Moreover, the growth in the test on OVCAR-8 ovarian was 106%; in the test with OVCAR-5 ovarian, 98.8%; with OVCAR-4 ovarian, 116%; in the test with SK-OV-3 ovarian, 105%; in the test with IGROV1 ovarian it was 126%; in the test with OVCAR-3 ovarian it was 121%. Also, the growth in the test on HS 578T breast is 103%; in the test with NCI/ADR-RES ovarian, 109%.
`O=C(CN1C(=O)c2ccccc2S1(=O)=O)Nc1nc(-c2cc3ccccc3oc2=O)cs1`: the growth was 107% in the test on SK-MEL-2 melanoma; 102% in the test with EKVX NSCLC; 97.2% in the test on SN12C renal; 91% in the test with UO-31 renal; 137% with TK-10 renal; 103% with ACHN renal. In addition, the growth in the test on CAKI-1 renal was 100%; in the test on A498 renal it was 98%; in the test on CCRF-CEM leukemia it was 104%; in the test with MOLT-4 leukemia, 110%; in the test with SR leukemia, 109%; with RPMI-8226 leukemia, 108%. Further, the growth in the test with OVCAR-8 ovarian is 101%; with OVCAR-5 ovarian, 106%; in the test with OVCAR-4 ovarian it was 110%; with SK-OV-3 ovarian, 106%; with IGROV1 ovarian, 99.1%; in the test with OVCAR-3 ovarian it was 113%. In addition, the growth in the test on HS 578T breast is 96.6%; in the test on NCI/ADR-RES ovarian it was 103%.
For `O=C1OCC2=C1C(c1cccc(F)c1)c1cc3c(cc1N2CCO)CCC3` (stereo not given), the growth is 27% with SK-MEL-2 melanoma; 40.9% in the test on EKVX NSCLC; 26.7% in the test with SN12C renal; 37.8% in the test with UO-31 renal; 57.5% with TK-10 renal; 22.8% with ACHN renal. For the same compound, the growth in the test on CAKI-1 renal was 32.5%; with A498 renal, 5.8% (active); with CCRF-CEM leukemia it was 5.27% (active); with MOLT-4 leukemia, 11.4%; in the test with SR leukemia, 12.3%; in the test with RPMI-8226 leukemia, 23.3%. The growth in the test on OVCAR-8 ovarian was 13.5%; with OVCAR-5 ovarian, 36.2%; in the test on OVCAR-4 ovarian, 48.8%; with SK-OV-3 ovarian it was 32.8%; in the test on IGROV1 ovarian it was 23.5%; in the test with OVCAR-3 ovarian, -24.9% (active). Also, the growth was 41.2% in the test on HS 578T breast and 13.3% in the test with NCI/ADR-RES ovarian.
As to `COc1cccc2cc(N(C)c3ncnc4ccccc34)ccc12`, the growth with SK-MEL-2 melanoma is 30.1%; in the test with EKVX NSCLC, 43.8%; in the test on SN12C renal, 20.9%; in the test on UO-31 renal, 25.4%; in the test with TK-10 renal, 51%; in the test on ACHN renal, 6.07% (active). For the same compound, the growth in the test with CAKI-1 renal was 10.8%; in the test with A498 renal, -7.44% (active); in the test with CCRF-CEM leukemia, 22%; with MOLT-4 leukemia it was 16.8%; in the test on SR leukemia, 9.25% (active); in the test with RPMI-8226 leukemia it was -18.3% (active). Moreover, the growth with OVCAR-8 ovarian was 6.23% (active); with OVCAR-5 ovarian it was 54.3%; in the test with OVCAR-4 ovarian it was 34.7%; with SK-OV-3 ovarian, 33.9%; with IGROV1 ovarian, 14.4%; in the test with OVCAR-3 ovarian, 6.13% (active). The growth is 40.9% in the test on HS 578T breast and 8.39% (active) with NCI/ADR-RES ovarian.
